Reference: PubChem BioAssay (Tox21)
Inconclusive results are not listed. Activity calls are given as the source filed them. Unless noted, calls come from the whole dose curve.

molecular target: Vitamin D3 receptor (Homo sapiens) (UniProt P11473); assay: qHTS assay to identify small molecule agonists of the vitamin D receptor (VDR) signaling pathway (AID 743222); conditions: HEK293T VDR-UAS-bla, beta-lactamase FRET ratio, 16 h; series mostly up to 63.5 µM
Summary of the method: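 Tox21 cell reporter format: VDR-bla line, 16 h compound exposure in 5% CO2 at 37C, then fluorescence intensity after 2 h with LiveBLAzer B/G FRET substrate.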

Chain of Vitamin D3 receptor (Homo sapiens) (P11473 whole entry, looked up): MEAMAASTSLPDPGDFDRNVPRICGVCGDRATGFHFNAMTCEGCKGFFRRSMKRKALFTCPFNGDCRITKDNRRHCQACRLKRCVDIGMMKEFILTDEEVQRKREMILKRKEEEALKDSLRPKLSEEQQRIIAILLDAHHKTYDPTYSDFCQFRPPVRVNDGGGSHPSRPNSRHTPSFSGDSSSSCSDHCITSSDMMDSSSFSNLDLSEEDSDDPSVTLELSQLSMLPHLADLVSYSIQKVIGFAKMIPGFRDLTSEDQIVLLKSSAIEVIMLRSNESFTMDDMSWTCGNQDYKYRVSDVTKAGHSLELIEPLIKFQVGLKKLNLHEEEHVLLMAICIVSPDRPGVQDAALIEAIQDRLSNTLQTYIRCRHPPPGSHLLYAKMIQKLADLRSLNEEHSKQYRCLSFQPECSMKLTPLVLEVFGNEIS

Row | Structure (SMILES) | outcome
1 | CCOc1ccccc1OCCN[C@H](C)Cc1ccc(OC)c(S(N)(=O)=O)c1 | inactive
2 | CC(CN1CC(=O)NC(=O)C1)N1CC(=O)NC(=O)C1 (stereo not given) | inactive
3 | O=C(O)/C=C(\CC(=O)O)C(=O)O | inactive
4 | CC(=O)c1ccc2ccc3ccccc3c2c1 | inactive
5 | CCC(C)SSC(C)CC (stereo not given) | inactive
6 | Cc1ccc(S(=O)(=O)NC(=O)NN2CC3CCCC3C2)cc1 (stereo not given) | inactive
7 | O=C1CC2(CCCC2)CC(=O)N1CCNCC1COc2ccccc2O1 (stereo not given) | inactive
8 | CC(C)(C)NCC(O)COc1cccc2c1CCC(=O)N2 (stereo not given) | inactive
9 | Clc1cc(Cl)c(Cl)c(Cl)c1Cl | inactive
10 | Cc1cc(C)c(C)c(C)c1 | inactive
11 | CC1(C)C(=O)C(C)(C)C1=O | inactive
12 | Cc1ccc(Br)cc1 | inactive
13 | CSC(=O)c1cccc2nnsc12 | inactive
14 | CN(C)c1ccncc1 | inactive
15 | C=CCN(CC=C)CC=C | inactive
16 | CC(=O)OC1CCC(C(C)(C)C)CC1 (stereo not given) | inactive
17 | O=C(O)P(=O)(O)O | inactive
18 | CC[C@@]1(c2ccccc2)NC(=O)N(C)C1=O | inactive
19 | Cc1cc(O)c(Cl)cc1C | inactive
20 | NS(=O)(=O)c1cc2c(cc1C(F)(F)F)NCNS2(=O)=O | inactive
21 | CCN(CC)CC | inactive
22 | CCCCN1C(=O)c2ccccc2C1=O | inactive
23 | CCC(C)(C)C | inactive
24 | Cc1ccc2ccccc2n1 | inactive

molecular target: Vitamin D3 receptor (Homo sapiens) (UniProt P11473); assay: qHTS assay to identify small molecule antagonists of the vitamin D receptor (VDR) signaling pathway (AID 743223; active = well fitted inhibition curve with a large enough effect in the signal ratio in the repeat runs, not every such curve was filed as active; the % refers to the signal ratio); conditions: VDR-UAS-bla HEK293T, beta-lactamase FRET ratio, 16 h; series mostly up to 61 µM
Summary of the method: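 VDR-bla cells were plated, incubated 4 h at 37C, then given compound and 1alpha,25-dihydroxyvitamin D3 (3 nM final). After 16 h at 37C, LiveBLAzer B/G FRET substrate was added for 2 h at room temperature and fluorescence read.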

Row | Structure (SMILES) | outcome
25 | CCOc1ccccc1OCCN[C@H](C)Cc1ccc(OC)c(S(N)(=O)=O)c1 | inactive
26 | O=C(O)/C=C(\CC(=O)O)C(=O)O | inactive
27 | CC(=O)c1ccc2ccc3ccccc3c2c1 | inactive
28 | CCC(C)SSC(C)CC (stereo not given) | inactive
29 | Cc1ccc(S(=O)(=O)NC(=O)NN2CC3CCCC3C2)cc1 (stereo not given) | inactive
30 | O=C1CC2(CCCC2)CC(=O)N1CCNCC1COc2ccccc2O1 (stereo not given) | inactive
31 | CCCCCCCCS(=O)(=O)O | inactive
32 | Clc1cc(Cl)c(Cl)c(Cl)c1Cl | inactive
33 | Cc1cc(C)c(C)c(C)c1 | inactive
34 | CC1(C)C(=O)C(C)(C)C1=O | inactive
35 | Cc1ccc(Br)cc1 | inactive
36 | CSC(=O)c1cccc2nnsc12 | inactive
37 | CN(C)c1ccncc1 | inactive
38 | CC(C)(O)CCCC1=CCC(C=O)CC1 (stereo not given) | inactive
39 | CC/C=C\CCOC(=O)c1ccccc1 | inactive
40 | O=C(O)P(=O)(O)O | inactive
41 | Cc1cc(O)c(Cl)cc1C | inactive
42 | NS(=O)(=O)c1cc2c(cc1C(F)(F)F)NCNS2(=O)=O | inactive
43 | CCN(CC)CC | inactive
44 | CCC(C)(C)C | inactive
45 | Cc1ccc2ccccc2n1 | inactive
